Measurements taken from PubChem BioAssay (NCATS).
Inconclusive results are not listed. Calls of active or inactive are those of the source. Calls come from the whole dose curve; as a rule, active = well fitted inhibition curve with a large enough effect; inconclusive = small, poorly fitted or top-dose-only effect; inactive = flat fitted curve, though single readings scatter.

Assays:
Experiment in all cases: qHTS profiling for inhibitors of Plasmodium falciparum proliferation (AID 504749); note: nearly all actives have a fitted effect of over 60% in size
Settings in all cases: P. falciparum in erythrocytes, SYBR Green DNA, 72 h; series mostly up to 28.7 µM
CP191 = test system: CP191
Summary of the method: (§1)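 Fluorescence of SYBR Green-bound parasite DNA, read at 485/535 nm, served as the growth measure. Infected erythrocytes were cultured with compound 72 h; artemisinin (0.29 uM) and DMSO wells defined the normalization range.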

CP192 = test system: CP192
Summary of the method: as §1

CP194 = test system: CP194
Summary of the method: as §1

CP201 = test system: CP201
Summary of the method: as §1

CP203 = test system: CP203
Summary of the method: as §1

CP211 = test system: CP211
Summary of the method: as §1

CP215 = test system: CP215
Summary of the method: as §1

CP217 = test system: CP217
Summary of the method: as §1

CP237 = test system: CP237
Summary of the method: as §1

CP238 = test system: CP238
Summary of the method: as §1

CP247 = test system: CP247
Summary of the method: as §1

CP250 = test system: CP250
Summary of the method: as §1

CP252 = test system: CP252
Summary of the method: as §1

CP256 = test system: CP256
Summary of the method: as §1

CP260 = test system: CP260
Summary of the method: as §1

CP262 = test system: CP262
Summary of the method: as §1

CP265 = test system: CP265
Summary of the method: as §1

CP266 = test system: CP266
Summary of the method: as §1

CP268 = test system: CP268
Summary of the method: as §1

CP269 = test system: CP269
Summary of the method: as §1

Measured: Potency
Potency is the fitted concentration of half-maximal effect.

NS(=O)(=O)c1cc2c(cc1Cl)NC(C1CC3C=CC1C3)NS2(=O)=O (stereo not given)
inactive: all assays above

Nc1ncn([C@@H]2O[C@H](CO)[C@@H](O)[C@H]2O)c(=O)n1
inactive: all assays above

COc1ccc([C@@H]2Sc3ccccc3N(CCN(C)C)C(=O)[C@@H]2OC(C)=O)cc1
inactive: all assays above

O=C(O)CN(CCOCCOCCN(CC(=O)O)CC(=O)O)CC(=O)O
inactive: all assays above

CC(=O)OCC1=C(C(=O)O)N2C(=O)[C@@H](NC(=O)Cc3cccs3)[C@H]2SC1
inactive: all assays above

CCO/C([O-])=N/c1c[n+](N2CCOCC2)no1
inactive: all assays above

COCC(=O)O[C@]1(CCN(C)CCCc2nc3ccccc3[nH]2)CCc2cc(F)ccc2[C@@H]1C(C)C
active: CP191 4.47 µM | CP192 5.36 µM | CP194 6.01 µM | CP201 8.49 µM | CP203 1.9 µM | CP211 4.26 µM | CP215 4.26 µM | CP217 2.51 µM | CP237 0.199 µM | CP238 4.47 µM | CP247 3.55 µM | CP250 4.47 µM | CP252 4.47 µM | CP256 4.47 µM | CP260 1.58 µM | CP262 6.75 µM | CP265 4.47 µM | CP266 6.75 µM | CP268 5.36 µM | CP269 2.69 µM

Nc1nc(N)c2nc(-c3ccccc3)c(N)nc2n1
inactive: all assays above

CSc1ccc(C(=O)c2[nH]c(=O)[nH]c2C)cc1
inactive: all assays above

Cc1nc2c([nH]1)c(=O)n(C)c(=O)n2Cc1ccco1
inactive: all assays above

Cc1cc(C)c(/C=C2\C(=O)Nc3ccccc32)[nH]1
inactive: all assays above

C[N+](C)(C)CCOC(N)=O
inactive: all assays above

CCCOc1ccccc1-c1nc2n[nH]nc2c(=O)[nH]1
inactive: all assays above

NC(=O)c1ncn([C@@H]2O[C@H](CO)[C@@H](O)[C@H]2O)c1O
inactive: all assays above

CC(C(=O)O)c1ccc(CC2CCCC2=O)cc1 (stereo not given)
inactive: all assays above

O=C(O)CP(=O)(O)O
inactive: all assays above

CC(C)(Oc1ccc(CCNC(=O)c2ccc(Cl)cc2)cc1)C(=O)O
inactive: all assays above

CNC1(C)C2CCC(C2)C1(C)C (stereo not given)
active: CP237 7.94 µM
inactive: all other assays above

COC(=O)C1=C(C)NC(C)=C(C(=O)OC(C)(C)CN(C)CCC(c2ccccc2)c2ccccc2)C1c1cccc([N+](=O)[O-])c1 (stereo not given)
active: CP191 3.16 µM | CP192 9.53 µM | CP194 3.79 µM | CP201 6.01 µM | CP203 4.26 µM | CP211 4.78 µM | CP215 4.78 µM | CP217 3.16 µM | CP237 2.51 µM | CP238 3.98 µM | CP247 3.16 µM | CP250 3.55 µM | CP252 3.55 µM | CP256 2.82 µM | CP260 2.24 µM | CP262 4.26 µM | CP265 3.55 µM | CP266 6.75 µM | CP268 7.57 µM | CP269 4.26 µM

O=C(O)CCCCCCCC(=O)O
inactive: all assays above

NC(Cc1ccc(Cl)cc1)C(=O)O (stereo not given)
inactive: all assays above

CN1CCN(C2=Nc3ccccc3Oc3ccc(Cl)cc32)CC1
inactive: all assays above

O=c1[nH]c(=O)n([C@H]2C[C@H](O)[C@@H](CO)O2)cc1Br
inactive: all assays above

CN=C(NC#N)NCCSCc1nc[nH]c1C
inactive: all assays above
